We go through 18 compounds from PubChem BioAssay (NCATS).

Test [1] can be described thus: Viability qHTS for spleen associated tyrosine kinase inhibitor (SYKi) naive MV4-11 cells (AID 1963823). Note: nearly all actives have a fitted effect of over 40% in size. Summed up: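 SYKi-naive MV4-11 AML cells, 500 per well, were exposed to library compounds for 72 hr at 37 C, 5% CO2. Viability was then read by CellTiter-Glo luminescence after 10 min at room temperature.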
Test [2] can be described thus: Quantitative highthroughput screen to assess conditional lethalithy of NOMO1 cells grown in RPMI1640 with untreated serum (RPMI+s) (AID 1963876).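 For Viability: 100% = DMSO wells and 0% = empty wells without cells.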 Note: nearly all actives have a fitted effect of over 35% in size. Summed up: (§1)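 Each medium arm—HPLM with 10% dialyzed FBS, or RPMI1640 with 5 mM glucose and 10% untreated or dialyzed FBS—was screened against an 11-point, 3-fold compound titration for 48 h at 37 °C, with CellTiter-Glo luminescence as endpoint.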

Test [3] can be described thus: Quantitative highthroughput screen to assess conditional lethalithy of NOMO1 cells grown in RPMI1640 with dialyzed fetal bovine serum (RPMI+ds) (AID 1963877).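 For Viability: series mostly up to about 46 µM; 100% = DMSO control wells and 0% = empty wells.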 Note: nearly all actives have a fitted effect of over 30% in size. Summed up:
as §1

Test [4] in a line: Quantitative highthroughput screen to assess conditional lethalithy of NOMO1 cells grown in Human Plasma-Like Medium with dialyzed fetal bovine serum (HPLM+ds) (AID 1963878).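 For Viability: 100% = DMSO wells and 0% = empty wells on each plate.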 Note: nearly all actives have a fitted effect of over 35% in size. Summed up:
as §1

Test [5] can be described thus: Quantitative highthroughput screen to assess conditional lethalithy of P12 Ichikawa cells grown in Human Plasma-Like Medium with dialyzed fetal bovine serum (HPLM+ds) (AID 1963879). For Viability: series mostly up to about 46 µM. Note: nearly all actives have a fitted effect of over 35% in size. The note with it: Potency: viability. A digest of the protocol:
as §1

The nature of test [6]: Quantitative highthroughput screen to assess conditional lethalithy of P12 Ichikawa cells grown in RPMI1640 with dialyzed fetal bovine serum (RPMI+ds) (AID 1963880).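 For Viability: 100% = DMSO wells and 0% = empty wells on each plate.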 Note: nearly all actives have a fitted effect of over 35% in size. The note with it: Potency: P12-Ichikawa viability. Summed up: as §1
A short description of test [7]: Quantitative highthroughput screen to assess conditional lethalithy of P12 Ichikawa cells grown in RPMI1640 with untreated serum (RPMI+s) (AID 1963881).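 For Viability: series mostly up to about 46 µM; 100% = DMSO wells and 0% = empty wells without cells.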 Note: nearly all actives have a fitted effect of over 35% in size. The note with it: Potency: viability. A digest of the protocol:
as §1

The nature of test [8]: Quantitative highthroughput screen to assess conditional lethalithy of SEM cells grown in Human Plasma-Like Medium with dialyzed fetal bovine serum (HPLM+ds) (AID 1963882). For Viability: series mostly up to about 46 µM. Note: nearly all actives have a fitted effect of over 35% in size. Summed up: as §1
Test [9] can be described thus: Quantitative highthroughput screen to assess conditional lethalithy of SEM cells grown in RPMI1640 with unreated serum (RPMI+s) (AID 1963883).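 For Viability: 100% = DMSO wells and 0% = empty wells without cells.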 Note: nearly all actives have a fitted effect of over 35% in size. Summed up: as §1
Test [10] in a line: Quantitative highthroughput screen to assess conditional lethalithy of SEM cells grown in RPMI1640 with dialyzed fetal bovine serum (RPMI+ds) (AID 1963884).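 For Viability: series mostly up to about 46 µM; 100% = DMSO control wells and 0% = empty wells without cells.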 Note: nearly all actives have a fitted effect of over 35% in size. Summed up: as §1
Test [11] can be described thus: Cellular viability qHTS for adrenocortical cancer (ACC) cell line SW-13 (AID 1963989).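 For activity (max response): cells grown in serum-free medium with ITS supplement; % is set by controls: 0 for no effect and ±100 for the full control effect.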 Note: nearly all actives have a fitted effect of over 65% in size. The note with it: SW-13 ACC cells viability, CellTiter-Glo, 48 h; activity (max response): active compounds read low. Summed up: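 Here, serum-free SW-13 cultures were dosed up to 46 uM. Following 48 h, ATP-dependent luminescence (CellTiter-Glo) reported viable cells, and logistic modeling produced IC50 values.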
Background: qHTS replaces the single test concentration by a dilution series.

A short description of test [12]: Cellular viability qHTS for adrenocortical cancer (ACC) cell line NCI-H295R (AID 1963990). Note: nearly all actives have a fitted effect of over 60% in size. A digest of the protocol:
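Viability of NCI-H295R after 48 h of treatment (final up to 46 uM) measured through cellular ATP luminescence.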

Test [13] is described as follows: Viability qHTS for spleen associated tyrosine kinase inhibitor (SYKi) drug resistant MV4-11 cells (AID 1963824). Note: nearly all actives have a fitted effect of over 35% in size. Summed up:
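CellTiter-Glo luminescence, read 10 min after reagent addition, reports viability after a 72 hr compound exposure. Cells are an MV4-11 line made resistant to SYK inhibition, seeded at 500 per well onto compound-containing plates.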

The structures appear in SMILES notation. Values joined by “and” are separate entries in the source; they are usually repeats but may differ in a detail not shown here. Equal entries are not always repeated. Inconclusive results are not listed. Unmarked numbers belong to inactive results. Active and inactive are the calls of the source. Calls come from the whole dose curve; as a rule, active = well fitted curve in the direction sought with a large enough effect; inconclusive = small, poorly fitted or top-dose-only effect, or another doubt; inactive = no such curve, though single readings can be large; an effect the other way counts as inactive or inconclusive.
Potency is the fitted concentration of half-maximal effect.

For `CCCCC(CC)COC(=O)C(C#N)=C(c1ccccc1)c1ccccc1` (stereo not given), the Potency in test [1] is 26600 nM (active). Besides, the Potency result in test [2], in test [3], in test [4], in test [5], in test [6] and in test [7] was “inactive” in each case. Further, the Potency entry in test [8], in [9], in [10] and in [12] was “inactive” each time. Besides, the activity (max response) in test [11] was 0.298% and -14.7%.
In the case of `C[C@H](NC(=O)Cc1cc(F)cc(F)c1)C(=O)N[C@@H]1C(=O)N(C)c2ccccc2-c2ccccc21`, the Potency entry in test [1] is “inactive”. For the same compound, the Potency in [2] is 11800 nM (active); in test [3] it was 14800 nM (active); in test [4] it was 4690 nM (active); in test [5] it was 2640 nM (active); in [6] it was 7430 nM (active); in test [7], 7430 nM (active). For the same compound, the Potency in [8] was 4180 nM (active); in test [9] it was 1180 nM (active); in test [10] it was 3320 nM (active). In test [11], the activity (max response) was -7.45%.
Turning to `Cc1ccc(Nc2ncc3c(n2)N(C)C(=O)N(c2cc(NC(=O)c4cccc(C(F)(F)F)c4)ccc2C)C3)cn1`, the Potency in test [1] was 14.8 nM (active); in test [13] it was 13 nM (active). Moreover, in [12], the Potency entry is “inactive”.
For the compound `COC(=O)Nc1ccc(-c2nc(N3CCOCC3)c3cnn(C4CCN(C(=O)OC)CC4)c3n2)cc1`, the figures for the Potency in test [1], in [13] and in test [12] were 662 nM (active), 1050 nM (active) and 2510 nM (active), respectively.
With `Nc1ccccc1NC(=O)c1ccc(CNc2nccc(-c3cccnc3)n2)cc1`, the Potency was 291 nM (active) in test [1]; 2640 nM (active) in test [2]; 2350 nM (active) in test [3]; 2350 nM (active) in [4]; 2090 nM (active) in test [5]; 2350 nM (active) in [6]. In addition, the Potency is 2090 nM (active) in test [7]; 743 nM (active) in test [8]; 833 nM (active) in test [9]; 662 nM (active) in [10]; 3980 nM (active) in [11].
For `Cn1cc(C2=C(c3cn(C)c4cc([N+](=O)[O-])ccc34)C(=O)NC2=O)c2ccccc21`, the Potency in [1] is 296 nM (active); in test [13], 372 nM (active); in test [12], 178 nM (active).
Take `C=CC(=O)N1CC(N2CCN(C(=O)CNc3cc(C4(C)CC4)c(Cl)cc3O)CC2)C1`: the Potency was 18600 nM (active) in test [1], 16600 nM (active) in test [13] and 15800 nM (active) in [12].
Turning to `O=C1C(c2c(O)[nH]c3ccccc23)=Nc2ccccc21`, the Potency result in [1], in test [2], in test [3], in [4], in [5] and in test [6] was “inactive” each time. The Potency result in [7], in test [8], in test [9], in test [10] and in [12] was “inactive” throughout. In [11], the activity (max response) was -5.8%.
Consider `CN(C)C/C=C/C(=O)Nc1cccc(C(=O)Nc2cccc(Nc3ncc(Cl)c(-c4c[nH]c5ccccc45)n3)c2)c1`, for which the Potency entry in test [1] was “inactive”. For the same compound, the Potency is 3.7 nM (active) in test [13] and 1120 nM (active) in test [12].
For `COc1ccccc1-c1cccc(-c2c(O)c3cc(C#N)c(Cl)cc3[nH]c2=O)c1`, the Potency result in test [1] and in test [12] was “inactive” throughout. Also, the Potency in test [2] was 17100 nM (active); in [3], 19100 nM (active); in [4] it was 6790 nM (active); in test [5], 4810 nM (active); in [6], 8550 nM (active); in test [7], 10800 nM (active). The results for the Potency in test [8], in test [9] and in test [10] were 8550 nM (active), 2700 nM (active) and 5400 nM (active), respectively. The activity (max response) in test [11] is -20.9%.
Consider `CCCCCCCCCCCCCCCC[n+]1ccccc1`, for which the Potency in test [1] was 668 nM (active); in test [13] it was 668 nM (active); in test [12], 5800 nM (active).
Consider `c1ccc2[nH]ccc2c1`, for which the Potency entry in test [1], in [13] and in test [12] was “inactive” throughout.
On to `CCC(=O)N1CCN(c2ccc(-n3c(=O)ccc4cnc5ccc(-c6cnc7ccccc7c6)cc5c43)cc2C(F)(F)F)CC1`, for which the Potency is 42.2 nM (active) and 36.2 nM (active) in [1]; 132 nM (active) in test [2].
Consider `Cc1cccc(C)c1NC(=O)c1ccccc1C(=O)O`, for which the Potency entry in [1], in [13] and in [12] was “inactive” each time.
On to `CC(=O)N(C)C1(c2ccccc2)CCN(CCC[C@]2(c3ccc(Cl)c(Cl)c3)CCCN(C(=O)c3ccccc3)C2)CC1`, for which the Potency is 4110 nM (active) in [1]; 1870 nM (active) in test [2]; 1870 nM (active) in test [3]; 526 nM (active) in test [4]; 2960 nM (active) in test [5]; 2960 nM (active) in test [6]. For the same compound, the Potency is 7430 nM (active) in test [7], 662 nM (active) in test [8] and 743 nM (active) in [9].
As for `c1ccc(-c2cc(CCC3CCNCC3)c3ccccc3n2)cc1`, the Potency in test [1] is 7420 nM (active); in [13] it was 6610 nM (active); in test [12] it was 15800 nM (active).
On to `C[C@](Cc1c[nH]c2ccccc12)(NC(=O)OC1C2CC3CC(C2)CC1C3)C(=O)NC[C@H](NC(=O)CCC(=O)O)c1ccccc1` (stereo not given in full), for which the Potency entry in [1], in test [2], in [3], in test [4], in test [5] and in test [6] was “inactive” each time. The Potency result in test [7], in [8], in test [9] and in test [12] was “inactive” in each case. Further, in test [11], the activity (max response) is 0.678%.
In the case of `CC(C)(C)c1cc(NC(=O)Nc2ccc(-c3cn4c(n3)sc3cc(OCCN5CCOCC5)ccc34)cc2)no1`, the Potency result in test [1], in test [2], in test [3], in [5], in test [6] and in [7] was “inactive” in each case. In addition, the Potency result in [12] was “inactive”. For the same compound, in test [11], the activity (max response) is 1.45%.
